From PubChem BioAssay come the findings set out here.

Activity calls are given as the source filed them.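 How the source made its calls, unless noted: active means compounds that lower viability of the colon cancer cells in the luminescence readout, with no numeric limit stated; inactive means the rest.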

Experiment [1] is described as follows: Wnt pathway potentiators raising nuclear beta-catenin – imaging, WNT3A-conditioned medium, mouse C2C12, NPC library, primary screen (AID 1117326; in the data active means nuclear beta-catenin stimulation mostly above about 4.2%, no sharp cut-off; inactive means mostly below about 10%; further: reference of the scale not given here). To be noted: stronger effect = higher value.
A short description of experiment [2]: stimulators of insulin release from INS-1E, primary screen, cell-based, 5 mM glucose, NPC library (AID 1117329;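 active means compound raises insulin release from rat beta cells at 5 mM glucose, no numeric limit stated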; further: reference of the scale not given here). As to conditions: rat INS-1E insulin secretion, at 10 µM, stronger effect = higher value.
A short description of experiment [3]: growth inhibition of GSK3B-pretreated HCT116 cells – cell-based, CellTiter-Glo, 0.2 to 20 µM (AID 1117336;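 active means compounds lowering colon cancer cell viability after pretreatment blocking the GSK3B kinase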). As to conditions: HCT116 viability after GSK3B inhibitor, at 20 µM, stronger effect = higher value. In general terms: ATP-based viability assays read luminescence as a measure of living cells.
Experiment [4] in a line: inhibition of endothelial tube formation, primary screen, imaging, VEGF stimulated, CD31 staining, tube area, NPC library (AID 1117340;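 active means compound that reduces growth-factor-driven endothelial tube area in a mixed cell culture, no cutoff stated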). As to conditions: VEGF-stimulated ADSC/ECFC co-culture, at 10 µM, stronger effect = higher value.
A short description of experiment [5]: GLP1 release stimulators, primary, NCI-H716, NPC library (AID 1117341;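 active means compound raises GLP1 secretion from the human gut endocrine cells, with no numeric limit stated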; further: reference of the scale not given here). As to conditions: NCI-H716 cells, at 10 µM, stronger effect = higher value.
Experiment [6] in a line: HCT116 colon cancer cell growth inhibition, primary screen, CellTiter-Glo luminescence, NPC library (AID 1117342;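 active means compounds that lower survival of HCT116 colon cancer cells in the luminescence readout, no numeric limit stated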). As to conditions: at 20 µM (top of the series).
Experiment [7] in a line: reduced SW480 viability measured with CellTiter-Glo, NPC library, primary (AID 1117343). As to conditions: CellTiter-Glo luminescence; at 20 µM (top of the series).
Experiment [8] can be described thus: NPC library primary testing for decreased DLD-1 cell viability via CellTiter-Glo (AID 1117346;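 active means compounds that lower survival of DLD-1 colon cancer cells in the luminescence readout, no cutoff given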). To be noted: DLD-1 viability, CellTiter-Glo luminescence; at 20 µM (top of the series).

Take `CN(C)CCN1CCN(c2cccc(Cl)c2)C1=O`: the nuclear beta-catenin stimulation is 0.8% (inactive) in experiment [1] (at 10 µM) and 0.1% in experiment [1] (stimulation, at 2 µM). Besides, in experiment [2], the insulin secretion stimulation is 2.6% (inactive). In addition, the viability decrease in experiment [3] is 10.9% (inactive). Moreover, the tube area decrease in experiment [4] is 8% (inactive). Moreover, the GLP1 secretion stimulation in experiment [5] was 4% (inactive). The inhibition of viability in experiment [6] is 50% (active). In addition, the viability decrease (inhibition) in experiment [7] is 7.4% (inactive); in experiment [8], -1.8% (inactive).
For the molecule `CCCCC[C@H](O)C=C[C@H]1[C@H](O)CC(=O)[C@H]1CC=CCCCC(=O)O`, the nuclear beta-catenin stimulation is 0.5% (inactive) in experiment [1] (at 10 µM) and -0.7% in experiment [1] (stimulation, at 2 µM). The insulin secretion stimulation in experiment [2] was 1.7% (inactive). For the same molecule, the viability decrease in experiment [3] is -18.4% (inactive). Also, the tube area decrease in experiment [4] is 28.7% (inactive). In addition, the GLP1 secretion stimulation in experiment [5] was 3.8% (inactive). Besides, in experiment [6], the inhibition of viability is -14.5% (inactive). The viability decrease (inhibition) is 25.3% (inactive) in experiment [7] and -48.6% (inactive) in experiment [8].
For the molecule `CC(=O)CCC(=O)O`, the nuclear beta-catenin stimulation is -1.6% (inactive) in experiment [1] (at 10 µM) and -1.3% in experiment [1] (stimulation, at 2 µM). The insulin secretion stimulation in experiment [2] is 2% (inactive). Also, the viability decrease in experiment [3] is -4.6% (inactive). In addition, in experiment [4], the tube area decrease is 0.2% (inactive). In experiment [5], the GLP1 secretion stimulation was -2.2% (inactive). Besides, in experiment [6], the inhibition of viability is -6.13% (inactive). The viability decrease (inhibition) in experiment [7] was 20% (inactive); in experiment [8], -8.6% (inactive).
`O[C@@H]1CO[C@H]2[C@@H]1OC[C@@H]2O`: the nuclear beta-catenin stimulation in experiment [1] (at 10 µM) is 1% (inactive); in experiment [1] (stimulation, at 2 µM) it was 1%. In addition, the insulin secretion stimulation in experiment [2] is -2% (inactive). Moreover, in experiment [3], the viability decrease is 2.15% (inactive). Also, the tube area decrease in experiment [4] was 16.5% (inactive). For the same molecule, in experiment [5], the GLP1 secretion stimulation is 1.1% (inactive). Further, in experiment [6], the inhibition of viability was -9.1% (inactive). Also, the viability decrease (inhibition) in experiment [7] is 51.8% (active); in experiment [8], -4.4% (inactive).
On to `C[N+](C)(CCOc1ccccc1)Cc1cccs1`, for which the nuclear beta-catenin stimulation in experiment [1] (at 10 µM) was -0.3% (inactive); in experiment [1] (stimulation, at 2 µM), 1.1%. Moreover, the insulin secretion stimulation in experiment [2] was 2.65% (inactive). In experiment [3], the viability decrease was 22.9% (inactive). Also, in experiment [4], the tube area decrease was -14.7% (inactive). The GLP1 secretion stimulation in experiment [5] is -1.6% (inactive). In experiment [6], the inhibition of viability is 27.5% (inactive). The results for the viability decrease (inhibition) in experiment [7] and in experiment [8] were -11.3% (inactive) and 1.8% (inactive), respectively.
For the molecule `Cc1ccc(C(=O)C(=O)O)cc1C`, the nuclear beta-catenin stimulation was 1% (inactive) in experiment [1] (at 10 µM) and 1.8% in experiment [1] (stimulation, at 2 µM). Moreover, in experiment [2], the insulin secretion stimulation was 2.9% (inactive). The viability decrease in experiment [3] is -10.8% (inactive). For the same molecule, in experiment [4], the tube area decrease was -6.7% (inactive). In addition, in experiment [5], the GLP1 secretion stimulation is -3.1% (inactive). Further, the inhibition of viability in experiment [6] is -6.7% (inactive). Also, the viability decrease (inhibition) was 17.4% (inactive) in experiment [7] and -5% (inactive) in experiment [8].
As to `CC1(C)S[C@@H]2[C@H](NC(=O)C(c3ccccc3)S(=O)(=O)O)C(=O)N2[C@H]1C(=O)O` (stereo not given in full), the nuclear beta-catenin stimulation was 1.3% (inactive) in experiment [1] (at 10 µM) and 1.4% in experiment [1] (stimulation, at 2 µM). In experiment [2], the insulin secretion stimulation was -0.05% (inactive). Further, in experiment [3], the viability decrease is 5.8% (inactive). Moreover, the tube area decrease in experiment [4] was -2.3% (inactive). For the same molecule, in experiment [5], the GLP1 secretion stimulation is 3.6% (inactive). Further, the inhibition of viability in experiment [6] was 1.3% (inactive). In addition, the viability decrease (inhibition) was -0.2% (inactive) in experiment [7] and -1.8% (inactive) in experiment [8].
In the case of `O=C(CCCN1CCN(c2ccc(F)cc2)CC1)NC1c2ccccc2CSc2ccccc21` (stereo not given), the nuclear beta-catenin stimulation was 1.8% (inactive) in experiment [1] (at 10 µM) and 1.3% in experiment [1] (stimulation, at 2 µM). In addition, in experiment [2], the insulin secretion stimulation is -0.2% (inactive). Moreover, in experiment [3], the viability decrease is 53.5% (active). Further, the tube area decrease in experiment [4] is 32.7% (inactive). The GLP1 secretion stimulation in experiment [5] was 3.7% (inactive). Besides, the inhibition of viability in experiment [6] is 47.5% (inactive). The values for the viability decrease (inhibition) in experiment [7] and in experiment [8] were 27.4% (inactive) and 14.8% (inactive), respectively.
Consider `O=C(O)CC(O)C(=O)O` (stereo not given), for which the nuclear beta-catenin stimulation in experiment [1] (at 10 µM) was 6% (inactive); in experiment [1] (stimulation, at 2 µM) it was 0%. Besides, the insulin secretion stimulation in experiment [2] is -0.5% (inactive). Further, the viability decrease in experiment [3] was -6% (inactive). Further, the tube area decrease in experiment [4] was 1.8% (inactive). Also, in experiment [5], the GLP1 secretion stimulation was 1.3% (inactive). Moreover, the inhibition of viability in experiment [6] is -8.5% (inactive). For the same molecule, the viability decrease (inhibition) in experiment [7] was 13.3% (inactive); in experiment [8] it was -7.65% (inactive).
Consider `Cc1ccc(C(C)OC(=O)C2(C)CCC(C(=O)O)C2(C)C)cc1` (stereo not given), for which the nuclear beta-catenin stimulation in experiment [1] (at 10 µM) was -0.2% (inactive); in experiment [1] (stimulation, at 2 µM), -2.1%. Also, the insulin secretion stimulation in experiment [2] is 2.1% (inactive). The viability decrease in experiment [3] was -5% (inactive). In experiment [4], the tube area decrease was -0.8% (inactive). For the same molecule, the GLP1 secretion stimulation in experiment [5] was 0.6% (inactive). In addition, the inhibition of viability in experiment [6] is 0.3% (inactive). In addition, the viability decrease (inhibition) in experiment [7] is -11.8% (inactive); in experiment [8], 14.4% (inactive).
As for `CCc1cc(S(=O)(=O)O)c2cc(C(C)C)cccc1-2`, the nuclear beta-catenin stimulation in experiment [1] (at 10 µM) is -0.2% (inactive); in experiment [1] (stimulation, at 2 µM) it was -2.2%. Moreover, in experiment [2], the insulin secretion stimulation was 0.1% (inactive). In experiment [3], the viability decrease is -5.3% (inactive). Besides, the tube area decrease in experiment [4] is -12.6% (inactive). Besides, the GLP1 secretion stimulation in experiment [5] was -20.6% (inactive). Also, in experiment [6], the inhibition of viability was 1.1% (inactive). Moreover, the viability decrease (inhibition) in experiment [7] is -19% (inactive); in experiment [8], -14.2% (inactive).
`CCCCN=C(N)N=C(N)N`: the nuclear beta-catenin stimulation in experiment [1] (at 10 µM) was 2.9% (inactive); in experiment [1] (stimulation, at 2 µM), 0.9%. Further, the insulin secretion stimulation in experiment [2] is -1.1% (inactive). Further, the viability decrease in experiment [3] is -10.8% (inactive). Besides, the tube area decrease in experiment [4] is 3.5% (inactive). Besides, the GLP1 secretion stimulation in experiment [5] was 2.1% (inactive). Further, the inhibition of viability in experiment [6] was 3.4% (inactive). In addition, the figures for the viability decrease (inhibition) in experiment [7] and in experiment [8] were 54.5% (active) and -0.2% (inactive), respectively.
As for `C[C@@H](O)[C@H](N)C(=O)O`, the nuclear beta-catenin stimulation in experiment [1] (at 10 µM) is 0.7% (inactive); in experiment [1] (stimulation, at 2 µM) it was 0.7%. Moreover, the insulin secretion stimulation in experiment [2] is -1.9% (inactive). Moreover, in experiment [3], the viability decrease is -7.25% (inactive). In addition, in experiment [4], the tube area decrease is -11.2% (inactive). Besides, the GLP1 secretion stimulation in experiment [5] is 1.6% (inactive). Also, in experiment [6], the inhibition of viability was -31.1% (inactive). Also, the results for the viability decrease (inhibition) in experiment [7] and in experiment [8] were 13.3% (inactive) and 12.6% (inactive), respectively.
As for `Nc1ccc(C(=O)OCC(O)CO)cc1` (stereo not given), the nuclear beta-catenin stimulation in experiment [1] (at 10 µM) is 3.1% (inactive); in experiment [1] (stimulation, at 2 µM), 3.7%. Besides, in experiment [2], the insulin secretion stimulation is 0.6% (inactive). Also, the viability decrease in experiment [3] was 0.9% (inactive). Also, the tube area decrease in experiment [4] is -15.4% (inactive). The GLP1 secretion stimulation in experiment [5] is -0.9% (inactive). The inhibition of viability in experiment [6] is 6.7% (inactive). The values for the viability decrease (inhibition) in experiment [7] and in experiment [8] were -16.3% (inactive) and -3.4% (inactive), respectively.
Turning to `NC(=O)COCCN1CCN(C(c2ccccc2)c2ccc(Cl)cc2)CC1` (stereo not given), the nuclear beta-catenin stimulation in experiment [1] (at 10 µM) is -0.4% (inactive); in experiment [1] (stimulation, at 2 µM) it was 1.4%. The insulin secretion stimulation in experiment [2] is 1.7% (inactive). In experiment [3], the viability decrease was -1.7% (inactive). In addition, the tube area decrease in experiment [4] is 9.8% (inactive). Further, in experiment [5], the GLP1 secretion stimulation was 2.2% (inactive). For the same molecule, the inhibition of viability in experiment [6] was 7.4% (inactive). The viability decrease (inhibition) in experiment [7] is -24.9% (inactive); in experiment [8] it was -5.9% (inactive).
